Bioassay records from PubChem.
Hits are enriched below; roughly 10% of the tested compounds scored in any of these assays.
G9a inh = blocks human histone lysine methyltransferase G9a; Q96KQ7; hit rate 8.8% among 350,000; AID 504332; Potency, µM (titrated, usually from 102 µM), for the others: at the top dose activity, negative = inhibition, actives largely listed as inhibitors; G9a H3K9 monomethylation, AlphaScreen, 2 h; also: potency is read from the fitted curve at half-maximal effect; nearly all actives have a fitted effect of over 75% in size
Target sequence (Q96KQ7 913-1193 limits assumed): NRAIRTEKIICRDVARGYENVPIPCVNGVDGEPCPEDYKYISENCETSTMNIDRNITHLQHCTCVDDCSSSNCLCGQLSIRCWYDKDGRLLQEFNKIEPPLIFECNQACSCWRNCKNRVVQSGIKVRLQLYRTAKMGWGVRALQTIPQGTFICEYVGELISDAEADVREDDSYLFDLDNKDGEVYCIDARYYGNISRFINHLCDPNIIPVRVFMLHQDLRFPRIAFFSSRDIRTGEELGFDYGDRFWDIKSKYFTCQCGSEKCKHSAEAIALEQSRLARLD
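Signal arises when biotinylated H3K9 peptide, once monomethylated, bridges streptavidin donor and antibody-captured acceptor beads. Enzyme at 20 nM was preincubated 15 min with test compounds; peptide 500 nM and SAM 20 uM then reacted for 2 h.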
PLK1 PBD inh = inhibitors of human PLK1 polo-box domain binding; P53350; Plk1 PBD binding of FITC phosphopeptide, fluorescence polarization; Potency, µM, for inactives: max response, negative = inhibition, actives largely listed as inhibitors; hit rate 2.8% among 360,000; AID 720504; also: potency is read from the fitted curve at half-maximal effect; series mostly up to about 57 µM; nearly all actives have a fitted effect of over 65% in size
Sfp inh = Sfp phosphopantetheinyl transferase inhibition | Q9F4F7 | Biochemical Sfp PPTase activity, qHTS | Potency, µM, inactives show largest response in the series, negative = inhibition, most hits filed as inhibitors | hit rate 3.5% among 310,000 | AID 1490;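 also: the enzyme is Sfp with the accession as filed and its product quenches rhodamine fluorescence; potency is read from the fitted curve at half-maximal effect; 0% = enzyme reaction without inhibitor and -100% = no enzyme wells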
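Compounds were incubated with enzyme (final 15 nM) for 15 min at room temperature before substrate addition started the reaction. Fluorescence at 525 nm excitation, 598 nm emission was recorded immediately and after 30 minutes.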
VDR inh = blocks the human vitamin D receptor; AID 504847; hit rate 0.93% among 400,000; VDR-SRC2-3 peptide fluorescence polarization, 2 h; Potency, µM, without a hit: max response, negative = inhibition, hits mostly inhibitors; P11473; also: potency is read from the fitted curve at half-maximal effect
Target sequence (P11473 whole entry, looked up): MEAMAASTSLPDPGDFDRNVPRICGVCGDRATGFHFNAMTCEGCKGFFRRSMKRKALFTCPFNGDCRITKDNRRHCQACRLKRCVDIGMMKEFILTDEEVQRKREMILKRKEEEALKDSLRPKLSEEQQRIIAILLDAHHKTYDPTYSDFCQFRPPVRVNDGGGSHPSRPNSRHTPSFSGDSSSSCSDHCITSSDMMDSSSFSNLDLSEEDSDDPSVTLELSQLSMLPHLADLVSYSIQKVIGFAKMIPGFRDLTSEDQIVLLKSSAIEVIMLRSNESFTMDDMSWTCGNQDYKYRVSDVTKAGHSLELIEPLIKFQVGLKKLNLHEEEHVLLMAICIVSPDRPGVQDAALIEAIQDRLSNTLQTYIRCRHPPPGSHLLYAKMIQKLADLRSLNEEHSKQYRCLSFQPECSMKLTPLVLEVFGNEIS
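Compounds are added to VDR with labelled SRC2-3 coactivator peptide and held 2 h at room temperature. Inhibition of the VDR–peptide interaction is then read as a change in fluorescence polarization.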
MmCpn inh = M. maripaludis TRiC chaperonin inhibition; purified Mm-Cpn ATPase, ADP Transcreener TR-FRET; Potency, µM (highest dose often 76.9 µM), inactives show at the highest dose activity, negative = inhibition, hits mostly inhibitors; hit rate 0.031% among 330,000; AID 504842; also: potency is read from the fitted curve at half-maximal effect; nearly all actives have a fitted effect of over 80% in size
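Purified archaeal Mm-CPN (25nM final) preincubated 10 min at 37degC with compound, then 10uM ATP for 30 min at 37degC; ADP measured by HTRF Transcreener TR-FRET; buffer 30 mM TRIS pH 7.4, 100mM KCl, 5mM MgCl2, 1mM DTT.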
CCT chaperon mod = modulators of cytosolic chaperonin (CCT/TRiC) activity | purified chaperonin ATPase assay, HTRF ADP detection, 30 min | activity change, % (test concentration not listed), hits read low | hit rate 0.3% among 360,000; in the data active = activity change below about -30%
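TRiC at 40 or 20 nM final (batch-dependent) in 30 mM Tris pH 7.4, 100 mM KCl, 5 mM MgCl2, 1 mM DTT, with compound at single 76 uM and 10 uM ATP, 30 min at 37 deg C. ADP detected by HTRF Transcreener, 665/615 ratio.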
* hit, by the source's call; ? = inconclusive; . = no result shown; [ ] = another dose, or the depositor's remark. Unless noted, calls follow the shape of the dose curve; as a rule, active = well fitted curve in the direction sought with a large enough effect; inconclusive = small, poorly fitted or top-dose-only effect, or another doubt; inactive = no such curve, though single readings can be large; an effect the other way counts as inactive or inconclusive. Unless noted, % is scaled to controls: 0 for no effect and ±100 for the full control effect.

SMILES | G9a inh | PLK1 PBD inh | Sfp inh | VDR inh | MmCpn inh | CCT chaperon mod
C=C1C(=O)[C@]23C[C@H]1CCC2[C@@]1(C)C(C[C@@H]3O)[C@](C)(C(=O)OC)CC[C@@H]1OC(C)=O (some centres not stated) | . | 11µM* | . | . | . | 1
COc1ccccc1C(c1c(O)nc(SC)[nH]c1=O)c1c(O)nc(SC)[nH]c1=O | . | ? | . | -9% | . | 1
COc1ccc(NC(=O)c2cc3ccccc3cc2OC)cc1 | 28% | 30µM* | 14% | ? | 3% | 1
FC(F)(F)c1nc(=S)c2ccccc2[nH]1 | 67% | 21µM* | 20µM* | ? | 0% | -1
Cc1cc(C)cc(C(=O)n2nc(C)c(S(=O)(=O)N3CCOCC3)c2C)c1 | ? | . | . | -1% | . | .
CC(C)CC(=O)NC(=S)Nc1sc2c(c1C(N)=O)CCC2 | -41% | ? | -11% | -15% | -3% | 0
CCCCN(C)CCNC(=O)C1CCCN(S(=O)(=O)c2ccc3c(c2)oc(=O)n3C)C1 (configuration not stated) | -7%[59 µM] | . | . | -16% | . | .
COc1cccc(CNC(=O)c2cccc(N3CCCS3(=O)=O)c2)c1 | -13%[59 µM] | . | . | 9% | . | .
CCCn1c2ccc(C)cc2c2nnc(SCCN3CCCCC3)nc21 | 8.9µM* | -21% | ? | -13% | 2% | 1
COc1ccccc1C1(O)CCN(CC(=O)Nc2nc(-c3ccccc3)cs2)CC1 | ? | -3% | 3% | 0% | 0% | -46*
Cc1ccc(-c2nc(C(=O)NCc3ccccc3Cl)c3n2CCCCC3)cc1 | -9%[59 µM] | . | . | -2% | . | .
CC(=O)c1ccccc1OCCCCN1CCCCC1 | 25µM* | -3% | 1% | -5% | -2% | -3
COc1ccc(C(=O)N2CCCC(C(=O)O)C2)c2ccccc12 (configuration not stated) | 45µM* | -20% | 2% | 6% | -1% | 1
Cc1ccc(N2C(=O)c3ccccc3C2Nc2ccccc2F)nc1 (configuration not stated) | 50µM* | 1% | 15% | -14% | -1% | 1
N#CCCN(CC(=O)O)S(=O)(=O)c1ccccc1 | ? | -15% | 12% | -12% | 0% | 1
COC(=O)C/C=C\[C@@H](C)[C@@H](/C=N\OC[C@@H](O)[C@H]1O[C@H]2OC(C)(C)O[C@H]2[C@@H]1O)NS(=O)(=O)c1ccc(C)cc1 | . | . | 2% | . | . | .
CCC/C(=N/Nc1ccc(Cl)cc1)c1cnnc(-c2ccccc2)n1 | . | 3% | . | -6% | . | 2
COc1ccc(Cc2nc(-c3ccc(Br)o3)no2)cc1OC | 50µM* | -13% | -4% | -7% | -2% | 2
N#CCCCSc1ncccc1-c1nc2ccccc2[nH]1 | 16µM* | -21% | 3% | -4% | -12% | -1
Cn1cc(-c2nc3cnc(N4CCNCC4)nc3n(C)c2=O)c2ccccc21 | 0%[0.501 µM] | . | -8% | -13% | . | .
CN(C)c1ccc(C(=S)NC2CCCCC2)cc1 | 5.6µM* | 13µM* | 20µM* | ? | 1% | -1
C[n+]1ccccc1/C=C/c1ccc([N+](=O)[O-])cc1 | 25µM* | 0% | 11% | -8% | 1% | -2
O=C(Nc1ccc(NC(=O)c2ccccc2Cl)nc1)c1ccncc1 | . | -3% | -5% | 15% | -4% | 2
COc1ccc(CC(=O)Nc2sc3c(c2C(N)=O)CCCC3)cc1OC | ? | -7% | -1% | -2% | 1% | -1
O=C(NCc1ccccc1Cl)c1ccc2c(c1)N(Cc1ccccc1)C(=O)CS2 | 3%[59 µM] | . | . | 18% | . | .
SMILES | G9a inh | PLK1 PBD inh | Sfp inh | VDR inh | MmCpn inh | CCT chaperon mod
Cn1nnc(NC(=O)c2ccco2)n1 | 14% | -1% | 19% | 23% | -5% | -1
Cc1cccc(Oc2ccc(NC(=O)C3CC=CCC3C(=O)O)cc2)c1 (configuration not stated) | 45µM* | -4% | 26% | 5% | -16% | -5
COC(=O)[C@H](COC(C)(C)C)NC(=O)O[C@@H]1C(=O)c2cc(Br)ccc2O[C@H]1c1ccc2c(c1)OCO2 | . | . | 1% | 4% | . | .
CCn1c(O)c(C2=c3ccccc3=NC2=O)c2cc(Br)ccc21 | ? | -17% | -21% | ? | 1% | -3
COc1ccc(C(=O)Nc2ccc(NC(=O)c3cc(OC)c(OC)c(OC)c3)cn2)cc1 | 40µM* | 0% | 15% | 26% | -4% | -2
O=C(/C=C/c1ccc(OCc2cccc(Cl)c2)cc1)N1CCOCC1 | 4% | 3% | -7% | 4% | 3% | -1
CC/C(=N\Nc1ccc([N+](=O)[O-])cc1)c1ccccc1 | -33% | 17µM* | -15% | ? | 6% | -3
CN(C)c1ccc(CNC(=O)C2COc3ccccc3C2)cc1 (configuration not stated) | ? | . | . | 21% | . | .
NS(=O)(=O)c1ccc(-c2ccc(/C=C3\NC(=S)NC3=O)o2)cc1 | 8.9µM* | ? | 5.6µM* | 79µM* | -1% | 1
CC(=O)Nc1ccc(NC(=O)CCC(=O)c2ccc(C)cc2)cc1 | 8%[59 µM] | . | . | 13% | . | .
CCC(=O)Nc1ccc(NC(=O)/C=C/c2ccc(Cl)cc2)cc1 | 29% | 30µM* | 9% | ? | 1% | -3
O=[N+]([O-])c1cccc(/C([O-])=C(/C(=S)Nc2ccccc2)[n+]2ccccc2)c1 | 10µM* | -13% | ? | ? | -2% | -2
Cc1ccc(NC(=O)CSc2nc3ccccc3c(=O)n2CCCC(=O)NCC2CCCO2)cc1 (configuration not stated) | . | 27µM* | 8% | -21% | -6% | -2
COc1ccc2[nH]cc(CCNC(=S)NCCc3ccccc3)c2c1 | 45µM* | 1% | 26% | 6% | 1% | -1
CCOc1ccc(C2C(C(=O)Nc3ccc(OC)cc3)=C(C)Nc3nc(SCc4ccc(Cl)cc4)nn32)cc1 (configuration not stated) | 10%[59 µM] | . | . | 12% | . | .
CC(=O)N1CCN(c2ccc(NCc3cccc4ccccc34)cc2)CC1 | 8.9µM* | 24µM* | -22% | ? | 1% | -1
CS(=O)(=O)c1ccc(CNC(=O)[C@@H]2C[C@H]2[C@@H](NP(=O)(c2ccccc2)c2ccccc2)c2ccccc2)cc1 | . | . | 11% | . | . | .
